Screening data (PubChem BioAssay)
This excerpt belongs to a sample that is enriched for hits.
ROC1-CUL1 inh: blocks human RBX1-Cullin-1 di-ubiquitin formation; P62877+Q13616; in vitro K48 di-Ub FRET, acceptor:donor ratio, 45 min; inhibition, % at 10 µM; 0.6% of 140,000 active; AID 1347404; in the data active = inhibition above about 25%
Target sequence (P62877 whole entry, looked up): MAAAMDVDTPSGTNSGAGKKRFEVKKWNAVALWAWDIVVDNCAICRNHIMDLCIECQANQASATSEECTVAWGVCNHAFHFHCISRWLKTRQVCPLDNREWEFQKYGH
Target sequence (Q13616 whole entry, looked up): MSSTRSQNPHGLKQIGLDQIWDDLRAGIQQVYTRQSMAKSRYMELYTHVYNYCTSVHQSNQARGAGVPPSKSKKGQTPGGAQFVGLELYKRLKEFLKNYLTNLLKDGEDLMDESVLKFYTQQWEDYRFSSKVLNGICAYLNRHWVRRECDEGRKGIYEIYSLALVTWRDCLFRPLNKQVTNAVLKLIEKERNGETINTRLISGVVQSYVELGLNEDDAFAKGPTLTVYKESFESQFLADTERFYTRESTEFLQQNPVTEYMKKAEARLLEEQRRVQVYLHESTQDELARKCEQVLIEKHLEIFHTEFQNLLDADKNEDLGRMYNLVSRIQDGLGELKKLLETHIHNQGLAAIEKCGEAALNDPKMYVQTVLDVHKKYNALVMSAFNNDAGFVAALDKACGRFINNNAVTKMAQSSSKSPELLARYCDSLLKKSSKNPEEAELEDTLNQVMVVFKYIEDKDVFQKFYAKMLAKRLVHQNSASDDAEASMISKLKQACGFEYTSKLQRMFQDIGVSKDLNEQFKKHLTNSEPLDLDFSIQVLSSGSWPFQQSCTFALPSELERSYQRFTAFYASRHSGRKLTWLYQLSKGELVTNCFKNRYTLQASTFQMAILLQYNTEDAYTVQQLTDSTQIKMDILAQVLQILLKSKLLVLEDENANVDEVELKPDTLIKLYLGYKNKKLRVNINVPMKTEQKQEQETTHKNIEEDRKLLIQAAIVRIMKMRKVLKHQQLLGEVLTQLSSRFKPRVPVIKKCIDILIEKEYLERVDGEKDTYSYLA
Active calls of the source: *.

How did Cn1c2ccccc2c2nsnc21 do in these assays?
ROC1-CUL1 inh: 5

Results for Cc1ccc(CSc2nnc(-c3ccc(C)cc3)o2)cc1 ?
ROC1-CUL1 inh: -6

What do the screens show for `O=C(Nc1nnc(CCS(=O)(=O)c2ccc(Cl)cc2)s1)c1ccccc1`?
ROC1-CUL1 inh: 5

What do the screens show for `Nc1c(C(=O)Nc2ccccc2C(=O)O)sc2nc3c(cc12)CCCCC3`?
ROC1-CUL1 inh: 35*

How did CCN=C1CC=CC=C(C(=O)/C=C/c2cccc(Cl)c2)C1=O do in these assays?
ROC1-CUL1 inh: 7

How did CCOc1ccc(NS(=O)(=O)c2ccc(NC(=O)Nc3cccc(Cl)c3)cc2)cc1 do in these assays?
ROC1-CUL1 inh: 4

What do the screens show for `Cc1cccc2c1OC(=O)C(C(c1ccc(Cl)cc1)C1C(=O)Oc3c(C)cccc3C1=O)C2=O` (stereo not drawn)?
ROC1-CUL1 inh: 78*

What do the screens show for `CC(/C=C1\SC(=S)N(c2ccc(C(=O)O)cc2)C1=O)=C\c1ccccc1`?
ROC1-CUL1 inh: 106*

What do the screens show for `CSc1cc(-c2ccccc2)nc(N)n1`?
ROC1-CUL1 inh: 5

What do the screens show for `COc1cc(NCCCCCN)c2ncccc2c1`?
ROC1-CUL1 inh: 26*

Results for Clc1ccccc1-c1nnc2sc(-c3cccs3)nn12 ?
ROC1-CUL1 inh: 0

How did Cc1c(C(=O)O)c2c(n1Cc1ccccc1)C(=O)c1ccc(Br)cc1-2 do in these assays?
ROC1-CUL1 inh: 5

How did Cc1cc(-c2ccccc2)nn1-c1nc2ccccc2s1 do in these assays?
ROC1-CUL1 inh: -3

Results for COc1cccc(/C=C2\C(=O)N(c3ccccc3)N=C2C)c1OC ?
ROC1-CUL1 inh: -11

What do the screens show for `C#CCOc1ccc(/C=C2/C(=O)N(c3ccc(C)cc3)N=C2C)cc1OCC`?
ROC1-CUL1 inh: -5

Results for O=C1NN(c2ccc(F)c(Cl)c2)C(=O)/C1=C/c1ccc(-c2ccc(Cl)cc2)o1 ?
ROC1-CUL1 inh: -7

Results for COc1cc(C(c2c(C)[nH]n(-c3ccccc3)c2=O)c2c(C)[nH]n(-c3ccccc3)c2=O)ccc1C ?
ROC1-CUL1 inh: -17

Results for CCCC(=O)Nc1ccc(-c2ccc(Br)cc2)cc1 ?
ROC1-CUL1 inh: 3

Results for Cc1cc(C(=O)N2CCC(C3CCN(CC(C)C)CC3)C2)c(C)o1 (stereo not drawn) ?
ROC1-CUL1 inh: 4

What do the screens show for `CCOc1ccccc1/C=C1\C(=O)NN(c2ccc(Br)cc2)C1=O`?
ROC1-CUL1 inh: -2

What do the screens show for `COc1cc(/C=C2\C(=O)NN(c3ccccc3)C2=O)cc(Br)c1OC(=O)C12CC3CC(CC(C3)C1)C2`?
ROC1-CUL1 inh: 27*

How did CS/C(=C\C(=O)c1ccco1)CC(=O)c1ccco1 do in these assays?
ROC1-CUL1 inh: -7

Results for CCCc1nn(C)c(C(=O)Nc2cc(C)ccc2C)c1Cl ?
ROC1-CUL1 inh: -12

How did Cn1cccc1/C=C1/C(=O)ON=C1c1ccccc1 do in these assays?
ROC1-CUL1 inh: 2

Results for Cc1cnc(NCCCn2nnc3ccccc32)nc1-c1ccnn1C ?
ROC1-CUL1 inh: -3

What do the screens show for `N#C/C(=C/c1ccc(Cl)cc1)C(=O)N1CCN(c2ccccc2)CC1`?
ROC1-CUL1 inh: 13

Results for Cc1ccc(-n2c(-c3ccncc3)n[nH]c2=S)cc1 ?
ROC1-CUL1 inh: 7

What do the screens show for `C/C=C/CC1C(C)=NC(=S)C(C#N)=C1C` (stereo not drawn)?
ROC1-CUL1 inh: -2

What do the screens show for `O=C(O)C1=NN(c2ccccc2)C(=O)/C1=C\c1cccs1`?
ROC1-CUL1 inh: 26*

What do the screens show for `CN(C)c1ccc(N2C(=O)c3cccc4c(Cl)ccc(c34)C2=O)cc1`?
ROC1-CUL1 inh: 3

How did CCN1C(=O)/C(=C/c2cc(OC)c(OCC(=O)O)cc2Br)SC1=Nc1ccc(OC)cc1 do in these assays?
ROC1-CUL1 inh: 7

Results for COC(=O)C(NC(=O)c1ccccc1Cl)(Nc1ccc(Cl)cn1)C(F)(F)F (stereo not drawn) ?
ROC1-CUL1 inh: 1

How did CC(=O)N1N=C(c2cccc3ccccc23)OC1c1cn(C(C)=O)c2ccccc12 (stereo not drawn) do in these assays?
ROC1-CUL1 inh: 2

How did Nc1c(C(=O)NC2CCCC2)sc2nc(-c3ccc(F)cc3)ccc12 do in these assays?
ROC1-CUL1 inh: 2

Results for O=C1C(CCc2nn[nH]n2)(CCc2nn[nH]n2)CCC1(CCc1nn[nH]n1)CCc1nn[nH]n1 ?
ROC1-CUL1 inh: -2

Results for Cc1[nH]c2c(C)ccc(C)c2c(=O)c1CN1CCCC1 ?
ROC1-CUL1 inh: 4

How did Cc1ccc(N2NC(=O)/C(=C/c3ccc(F)cc3)C2=O)cc1 do in these assays?
ROC1-CUL1 inh: 71*

How did C=CCN1C(=O)N=C(Cc2ccc(-c3cccc(Br)c3)o2)C1=O do in these assays?
ROC1-CUL1 inh: -1

Results for O=C(O)c1cccc(-c2ccc(/C=c3/sc4n(c3=O)C(c3cccc(F)c3)C3=C(N=4)c4ccccc4CC3)o2)c1 (stereo not drawn) ?
ROC1-CUL1 inh: 73*

What do the screens show for `COc1cc(/C=C2\C(=O)NN(c3ccc(C)cc3)C2=O)cc(OC)c1OC`?
ROC1-CUL1 inh: 1

How did COc1ccc(OC)c(NC(=O)c2c(NCc3sccc3C)sc3c2CCCCC3)c1 do in these assays?
ROC1-CUL1 inh: 3

How did CSc1ccc(CNC(C)(C)C)cc1 do in these assays?
ROC1-CUL1 inh: -8

Results for CC(C)CCNC(=O)c1cn(CC(C)C)cc(C(=O)N2CCN(c3ccccc3)CC2)c1=O ?
ROC1-CUL1 inh: 6

What do the screens show for `COCCN1C(=O)C(Cc2ccc(-c3cccc(C(=O)O)c3)o2)=NC1=S`?
ROC1-CUL1 inh: 35*

What do the screens show for `CCOC(=O)C1C=C(c2ccccc2)C=CN=C1N(CC)CC` (stereo not drawn)?
ROC1-CUL1 inh: -3

Results for COC(=O)c1cccc(-c2ccc(/C=C3/C(=O)NN(c4ccc(C)c(C)c4)C3=O)o2)c1 ?
ROC1-CUL1 inh: 4

Results for O=C(O)c1ccc(N2C(=O)c3cccc4c([N+](=O)[O-])ccc(c34)C2=O)cc1O ?
ROC1-CUL1 inh: -9

How did O=C(Nc1ccc2nc(SCC(=O)N3CCOCC3)sc2c1)c1ccc(Br)cc1 do in these assays?
ROC1-CUL1 inh: -10

Results for CC(C)Cn1c(CN2CCN(C3CCCCC3)CC2)cnc1S(C)(=O)=O ?
ROC1-CUL1 inh: 11

How did O=C(NCCN1CCCCC1=O)c1ccc2nc(Cc3ccccc3F)oc2c1 do in these assays?
ROC1-CUL1 inh: 9

What do the screens show for `Cc1ccc(C2OC3(C(=O)c4ccccc4C3=O)C(c3cccs3)C23C(=O)c2ccccc2C3=O)cc1` (stereo not drawn)?
ROC1-CUL1 inh: 10

How did Cn1ccc(C(=O)N/N=C(/C=C/c2ccccc2)c2ccccc2)n1 do in these assays?
ROC1-CUL1 inh: 4

How did CC(=O)N(C)C1=C(N2CCCC2)C(=O)c2ccccc2C1=O do in these assays?
ROC1-CUL1 inh: -6

Results for O=S(=O)(c1ccccc1)c1nc(Cl)ns1 ?
ROC1-CUL1 inh: 8

Results for CCN1C(=O)S/C(=C/c2cccn2C)C1=O ?
ROC1-CUL1 inh: -6

Results for Cc1cccc(-n2c(C)c(C)n3c4c(=O)n(C)c(=O)n(C)c4nc23)c1 ?
ROC1-CUL1 inh: 26*

What do the screens show for `CN(C)c1ccc(/C=C2/OC(=S)NC2=S)cc1`?
ROC1-CUL1 inh: 26*

Results for CCCCN1CC(C(=O)Nc2cccc(OC)c2)CC1=O (stereo not drawn) ?
ROC1-CUL1 inh: -4

What do the screens show for `Cc1ccc(N=C2S/C(=C\c3ccc(OCC(=O)O)cc3)C(=O)N2c2ccc(C)c(C)c2)cc1C`?
ROC1-CUL1 inh: 89*

Results for Cc1cc(=O)oc2c1/C(=N/O)CC(C)(C)C2 ?
ROC1-CUL1 inh: 7
